About 83,000 compounds went through this panel and 20% of them were active in at least one assay; those are over-represented in the sample as a whole.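 How to read the values: 0–100, growth inhibition (40 = 60% inhibited); 0, no net growth; -100 to 0, cell death (-40 = 40% of starting cells died; -100 = all dead).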 Unmarked numbers belong to inactive results. Active and inactive are the calls of the source. How the source made its calls: active means growth percent below 10; inactive means the rest.
Columns and labels:
Assay in all cases: NCI-60 one-dose screen, 48 h (100 = growth as untreated, 0 = no growth, -100 = all killed)
Conditions in all cases: 10 µM unless noted
[1] = tested on: EKVX NSCLC
[2] = tested on: UO-31 renal
[3] = tested on: TK-10 renal
[4] = tested on: CAKI-1 renal
[5] = tested on: A498 renal
[6] = tested on: CCRF-CEM leukemia
[7] = tested on: MOLT-4 leukemia
[8] = tested on: SN12C renal
[9] = tested on: ACHN renal

Row | SMILES | growth [1] | growth [2] | growth [3] | growth [4] | growth [5] | growth [6] | growth [7] | growth [8] | growth [9]
1 | CCOC(=O)C1=C(C)NC(SCc2nnc(-c3ccc(Cl)cc3)o2)=NC1c1ccc(Br)cc1 (stereo not given) | 71.3% | 52.6% | 79.9% | 67.2% | 73.2% | 43.4% | 8.29% (active) | – | –
2 | CNC(=O)c1cc(Oc2ccc(NC(=O)c3nc(S(C)(=O)=O)n(C)c3-c3ccc(F)cc3)cc2)ccn1 | 71.2% | 47.9% | 68.5% | – | 38% | 85% | 62.4% | 54.9% | 45.8%
3 | CN(C)CCOc1nc2c3cccnc3cc(-c3cccc(Cl)c3)c2c2ncccc12 | 34.3% | 38.2% | 28.5% | 28.1% | 43.7% | 6.83% (active) | -9.06% (active) | – | 6.48% (active)
4 | COc1cc(-c2csc(NC(=O)Nc3cccc(C(F)(F)F)c3)n2)cc(OC)c1OC | 38.3% | 46% | 49.4% | 48.2% | 59.1% | 28.1% | 18.1% | – | 31.3%
5 | COc1ccc(/C=C2\Cc3c(Br)cccc3C2=O)c(OC)c1 | 59.8% | 78.3% | 90.6% | 79.4% | 83.1% | 97.8% | 94.1% | – | 59.8%
6 | Cc1ccc(NC(=O)c2nc(S(C)=O)oc2-c2ccc(F)cc2)cc1Nc1nccc(-c2cccnc2)n1 (stereo not given) | 73.8% | 84.5% | 130% | – | 107% | 2.57% (active) | 0.215% (active) | 38.7% | 31.5%
7 | O=C1/C(=C\c2cccn2C(=O)c2ccccc2)c2ccccc2N1c1c(Cl)cccc1Cl | 80.5% | – | 86.4% | 87.8% | 90.4% | 14.3% | 27.9% | – | 79%
8 | CC(=O)OC1Oc2cc(C)c(C)cc2-c2oc(=O)c(-c3ccc(F)cc3)cc21 (stereo not given) | 81.7% | – | 120% | – | 47.9% | 36% | – | 83.2% | 89.5%
9 | CN(C)CCOc1nc2c3ccncc3cc(-c3cccc(Cl)c3)c2c2cnccc12 | 37.4% | 14.9% | 30.7% | 29.6% | 35.5% | 3.4% (active) | -14.7% (active) | – | 14.5%
10 | N#Cc1c(N)n(C2OC(CO)C(O)C2O)c2ncnc(N)c12 (stereo not given) | -20.3% (active) | -42.1% (active) | -9.6% (active) | – | – | -45.1% (active) | – | 6.49% (active) | 8.86% (active)
11 | COc1ccc([C@@H]2[C@@H](Oc3ccccc3)C(=O)N2c2cc(OC)c(OC)c(OC)c2)cc1F | 34.6% | 24.4% | 44.7% | – | -9.03% (active) | 8.73% (active) | 6.79% (active) | 24.6% | 21.5%
12 | CCCCN(CCCC)CCCN=c1nc2c(c(N)n1-c1ccccc1)c(=S)n(-c1ccccc1)c(=S)n2-c1ccccc1 | -74.2% (active) | – | -89.6% (active) | – | -100% (active) | -78.4% (active) | -55.8% (active) | -99.2% (active) | -95.8% (active)
13 | COc1ccc(C(=O)c2cc(C)c(OC)c(C)c2)cc1OC(=O)CCl | 44.9% | 45.8% | 62.6% | – | 44.1% | 8.68% (active) | 5.7% (active) | 31.4% | 21.4%
14 | CCCCCc1c(C)[nH]c(/C=C2\N=C(c3ccc[nH]3)C=C2CC)c1C | -90.3% (active) | -85.8% (active) | -88.9% (active) | -82.1% (active) | -90.8% (active) | -58.3% (active) | -58.8% (active) | -89.9% (active) | –
15 | Cc1ccccc1CNc1ncnc2[nH]ncc12 | 71.6% | – | 83.8% | 69% | 93.9% | 146% | -58.2% (active) | 112% | 87.2%
16 | C=C(C)c1ccc(/C=N/NC(N)=S)cc1 | 7.97% (active) | 78.6% | 103% | – | 98.4% | 64% | 75.3% | 93.3% | 93.2%
17 | CCOC(=O)C1=C(C)NC(SCc2nnc(-c3ccc(Cl)cc3)o2)=NC1c1ccc(Cl)cc1 (stereo not given) | 80.2% | 48.7% | 77.5% | 61.6% | 80.7% | 39.7% | 7.02% (active) | – | 64.1%
18 | Cc1n(Cc2ccc3ccccc3n2)cc[n+]1Cc1ccc2ccccc2c1 | 48.3% | – | 37.8% | – | -2.15% (active) | 16.3% | 5.13% (active) | 1.98% (active) | 88.5%
19 | CCc1ccc2c(c1)N(CCO)C1=C(C(=O)OC1)C2c1cccc(Cl)c1 (stereo not given) | 43% | 34.9% | 49.9% | 27.6% | -1.08% (active) | 10.5% | 17.6% | 38.7% | –
20 | COCCOCCOCc1n(Cc2ccc3ccccc3n2)c2ccccc2[n+]1Cc1ccc2ccccc2c1 | 31% | 79.2% | -8.46% (active) | – | -15.8% (active) | 1.17% (active) | -20.5% (active) | 5.5% (active) | –
21 | O=[N+]([O-])c1cc(F)c2cccnc2c1O | 110% | 73.6% | 152% | – | – | 120% | – | 93.5% | 89.4%
22 | CCCc1n(Cc2ccc3ccccc3n2)cc[n+]1Cc1ccc2ccccc2c1 | 41.6% | 73.8% | -4.74% (active) | – | -3.21% (active) | 9.37% (active) | -1.31% (active) | -0.216% (active) | 81.7%
23 | Cc1n(Cc2ccc3ccccc3n2)cc[n+]1Cc1ccc2ccccc2n1 | 80.7% | 87.3% | 80.8% | – | 88.5% | 76.2% | 98.3% | 77.9% | 103%
24 | CCCc1n(Cc2ccc3ccccc3n2)cc[n+]1Cc1ccc2ccccc2n1 | 58.1% | 86.5% | 62.1% | – | 35.4% | 36.2% | 23.2% | 9.65% (active) | 98.1%
25 | COc1ccc(/C(=C\c2cc(OC)c(OC)c(OC)c2)C(=O)N2CCCNCC2)cc1 | 104% | 85.9% | 101% | – | 99.1% | 99.9% | 94.7% | 106% | 109%
26 | CNC(=O)c1cc(Oc2ccc(NC(=O)c3nc(S(C)(=O)=O)sc3-c3ccc(F)cc3)cc2)ccn1 | 77.8% | 87.5% | 77% | – | 99.6% | 85.9% | 83.1% | 97.5% | 90.8%
27 | O=C(CCc1nc2sc3c(c2c(=O)[nH]1)CCC3)NCc1cn(-c2ccccc2)nc1-c1ccccc1 | 92% | 98.5% | 89.4% | 92.5% | 66.4% | 61% | 59.6% | – | 81.1%

From PubChem BioAssay (NCI)
